Test results taken from PubChem BioAssay (NCI).
About 79,000 compounds went through this panel and 15% of them were active in at least one assay; those are over-represented in the sample as a whole. Unmarked numbers belong to inactive results. The source made the active and inactive calls. No stated cut-off is given here; in the data, active means growth inhibition above about 70%; inactive means the rest.

Assays:
[1] = NCI Yeast Anticancer Drug Screen. Data for the rad50 strain (AID 155);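 further: 0% = growth of vehicle-only cultures of the same strain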; settings: S. cerevisiae rad50 strain growth inhibition; at 50.0 µM; stronger effect = higher value
Procedure, shortened: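 Relative growth inhibition (compound vs vehicle) was measured in yeast with a defined repair-gene alteration.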

[2] = NCI Yeast Anticancer Drug Screen. Data for the mec2-1 strain (AID 157); settings: S. cerevisiae mec2-1 strain, at 50.0 µM, stronger effect = higher value
Procedure, shortened: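 Mutant yeast (mec2-1) grown with compound; growth inhibition relative to vehicle control reported.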

[3] = NCI Yeast Anticancer Drug Screen. Data for the sgs1 mgt1 strain (AID 161);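 further: 0% = growth of cultures given vehicle only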; settings: S. cerevisiae sgs1 mgt1 strain, at 50.0 µM, stronger effect = higher value
Procedure, shortened: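 Compounds are added to genetically altered yeast, and growth is compared with cultures given vehicle alone to give percent inhibition.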

[4] = NCI Yeast Anticancer Drug Screen. Data for the cln2 rad14 strain (AID 165);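 further: 0% = growth equal to vehicle treated cultures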; settings: S. cerevisiae cln2 rad14 strain, at 50.0 µM, stronger effect = higher value
Procedure, shortened: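 Readout is yeast growth inhibition versus vehicle-treated controls, using a strain with cln2 and rad14 alterations exposed to compound.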

[5] = NCI Yeast Anticancer Drug Screen. Data for the bub3 strain (AID 167); settings: S. cerevisiae bub3 mutant strain, at 50.0 µM, stronger effect = higher value
Procedure, shortened: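 Screening used yeast with an engineered genetic alteration affecting cell cycle control. Compound-exposed cultures were compared with vehicle cultures, and reduced growth was taken as inhibition.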

[6] = NCI Yeast Anticancer Drug Screen. Data for the mlh1 rad18 strain (AID 175); settings: S. cerevisiae mlh1 rad18 strain growth inhibition; at 50.0 µM; stronger effect = higher value
Procedure, shortened: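 Genetically defined yeast (DNA repair-deficient) exposed to compounds; growth inhibition determined relative to vehicle.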

| Compound | growth inhibition [1] | growth inhibition [2] | growth inhibition [3] | growth inhibition [4] [%] | growth inhibition [5] [%] | growth inhibition [6] |
| --- | --- | --- | --- | --- | --- | --- |
| N#CC(C#N)=Cc1cccc(F)c1 | 37% | 25.2% | 19.4% | 15.6 | 20.2 | 31.9% |
| CCOP(=O)(OCC)O/N=C(/C#N)c1ccccc1 | 11.3% | -6.4% | 18.4% | -0.35 | -7.45 | -1% |
| O=S(=O)(O)C1CCC(O)C2[N-]CCCC21.O=S(=O)(O)C1CCC(O)C2[N-]CCCC21.[Ni+2] (stereo not given) | 50.8% | -4.3% | 27.9% | -13.4 | 8.4 | 23.9% |
| CCC1(C(C)C=C(C)C)C(=O)NC(=O)NC1=O (stereo not given) | -28.6% | -12.4% | -4.75% | 1.45 | 10.3 | -10.2% |
| Oc1ccccc1C=NCCN=Cc1ccccc1O | -15.2% | -11.6% | -1.1% | -41.2 | -9.2 | 31.8% |
| CN(C)CCCc1c[nH]c2ccccc12 | -20.4% | -6.6% | -4.85% | -7.5 | -52.5 | 8.25% |
| CC(Cl)CNC1CCCCC1 (stereo not given) | 6% | -3.5% | -8.95% | -10.6 | -0.95 | -0.9% |
| O=C1NC(=O)C2(CCOCC2)C(=O)N1 | -5.15% | 3.3% | -19.1% | -18.4 | -17.5 | 0.15% |
| C/C=C1/C[C@@H](C)[C@@](C)(O)C(=O)OCC2=CC[N+]3([O-])CC[C@@H](OC1=O)[C@@H]23 (stereo not given in full) | -0.9% | -17.4% | -3.4% | 10.7 | -15.9 | -53.6% |
| NC(=O)C1(Br)CCCCC1 | -11.8% | -18.9% | -10.5% | -7.25 | 8.45 | -3.55% |
| Oc1c(Cl)cccc1Cl | -22.4% | -51.9% | -63% | -1.6 | -55.1 | 3.4% |
| O=S(=O)(O)c1ccc([Se][Se]c2ccc(S(=O)(=O)O)cc2)cc1 | 5.8% | -12.9% | -18.1% | -33.5 | -19.2 | -17.4% |
| COc1ccc2c3c1OC1C(OC)(OC)C=C[C@@]4(Br)[C@@H](C2)N(CC2CC2)CC[C@]314 (stereo not given in full) | 34.1% | 5.6% | -35.1% | -8.55 | -9.9 | -44.6% |
| O=P(Oc1ccccc1)(Oc1ccccc1)Oc1c(Cl)c(Cl)c(O)c(Cl)c1Cl | 23.6% | 10% | 38.9% | 19.1 | -16.4 | 2.35% |
| COc1ccc(CN2CCCN(Cc3ccc(OC)cc3)C2c2ccc(N(CCCl)CCCl)cc2)cc1 | 30.3% | 2.4% | 43.8% | 19.8 | -15.3 | 35.8% |
| BrCCCBr | 15.1% | 5.8% | 14.4% | 10.7 | 12.4 | 21.3% |
| CCCCCCCCCCCC(=O)[O][Pb]([CH2]CCC)([CH2]CCC)[O]C(=O)CCCCCCCCCCC | 23.5% | 4.05% | 13.2% | -3.15 | 6.45 | 23% |
| Nc1nc(N)c(N=Nc2ccc([As](=O)(O)O)c(O)c2)c(N)n1 | -4% | -6.9% | -36% | -18.4 | -43 | -18.1% |

| Compound | growth inhibition [1] | growth inhibition [2] | growth inhibition [3] | growth inhibition [4] [%] | growth inhibition [5] [%] | growth inhibition [6] |
| --- | --- | --- | --- | --- | --- | --- |
| CC1=C(Cl)C=CP(=O)(Oc2ccccc2)C1 (stereo not given) | 19.5% | -14.4% | -12.2% | 29.2 | -5.6 | -8.15% |
| C#CCn1c(I)cc2c(c1=O)COC(=O)[C@]2(O)CC | 0.95% | -3.3% | 19.6% | -5.4 | 6.35 | -31.8% |
| COC(=O)C1=C(O)C(C(=O)OC)C2/C(=[N+](/[O-])O)c3c(cc([N+](=O)[O-])cc3[N+](=O)[O-])C1C2[N+](=O)[O-] (stereo not given) | 75.8% (active) | 81% (active) | 87.8% (active) | 66.3 | 67.8 | 90.7% (active) |
| Cc1c2ccccc2c(C)c2c1cc[n+]1ccccc21 | 14.1% | -1.35% | 15.2% | 0.05 | 1.05 | 1.8% |
| NP(=O)(Oc1cccc2c(OP(N)(=O)N(CCCl)CCCl)cccc12)N(CCCl)CCCl (stereo not given) | 6.95% | -3.65% | 8.1% | -29.7 | -3.25 | 16.9% |
| CN(C)/N=C/c1c[nH]c2ccccc12 | -13.9% | -13.8% | -20.1% | 0.5 | -17.7 | -8.4% |
| COc1ccc(Oc2cc3c(cc2OC)CCN(C)C3)cc1 | 15.9% | 7.7% | 20.1% | -0.6 | -22.9 | -6.6% |
| COc1ccc2c(c1)C1(C)CCN(C)CC(C1)C2O (stereo not given) | 47.2% | 13.6% | 15.6% | 22.9 | -1 | 23.2% |
| Cc1cn([C@H]2CC3C(CON3C)O2)c(=O)[nH]c1=O (stereo not given in full) | 3.3% | 7.55% | 1.15% | -3.55 | -8.55 | -37.4% |
| CC1(C)N=C(N)N=C(N)N1c1ccc(OCCOc2ccc(S(=O)(=O)F)cc2)cc1 | -11.1% | -14.4% | -2.05% | -59.4 | -10.7 | -18.4% |
| O=C(O)C(F)F | -16.9% | -1.2% | -18.2% | -31 | -15.3 | -3.15% |
| NC(N)=NN(N=O)C1CCCCC1 | 4.35% | 5.05% | -7.85% | -34.8 | -10.5 | 5.8% |
| O=C1NC(=S)NC(=O)C1=Cc1ccccc1O | -2.15% | -16.9% | -12.3% | -32.4 | -1.45 | -31.2% |
| CS(=O)(=O)C(Cl)Cl | -1.5% | -4.75% | 0.75% | -2.45 | 6.3 | 19.8% |
| [N-]=[N+]=CC(=O)C1(C(=O)C=[N+]=[N-])CC1 | -14.7% | -11.2% | -41% | -18.1 | -16.9 | -27.1% |
| c1ccc(-c2c[se]nn2)cc1 | 4.65% | -10.1% | -2.6% | -26.6 | -11.2 | 10.1% |
| CC[C@@H](C)C(=O)O[C@H]1[C@H](O)[C@H]2[C@@H](CN3C[C@@H](C)CC[C@H]3[C@@]2(C)O)[C@@H]2C[C@]34O[C@]5(O)[C@@H](OC(=O)[C@@](C)(O)CC)CC[C@@]3(C)[C@@H]5[C@@H](OC(C)=O)[C@@H](OC(C)=O)[C@H]4[C@@]21O | 11.8% | -15.3% | 0.75% | -4.3 | 8.75 | 7.35% |
